Experimental data reported in ChEMBL document CHEMBL2218924, “A broad activity screen in support of a chemogenomic map for kinase signalling research and drug discovery” (Biochem J, 2013).

Tests used:
[1] = target: T1, Serine/threonine-protein kinase TBK1 (Homo sapiens) (UniProt Q9UHD2); details: at 10 µM
T1 sequence (whole entry): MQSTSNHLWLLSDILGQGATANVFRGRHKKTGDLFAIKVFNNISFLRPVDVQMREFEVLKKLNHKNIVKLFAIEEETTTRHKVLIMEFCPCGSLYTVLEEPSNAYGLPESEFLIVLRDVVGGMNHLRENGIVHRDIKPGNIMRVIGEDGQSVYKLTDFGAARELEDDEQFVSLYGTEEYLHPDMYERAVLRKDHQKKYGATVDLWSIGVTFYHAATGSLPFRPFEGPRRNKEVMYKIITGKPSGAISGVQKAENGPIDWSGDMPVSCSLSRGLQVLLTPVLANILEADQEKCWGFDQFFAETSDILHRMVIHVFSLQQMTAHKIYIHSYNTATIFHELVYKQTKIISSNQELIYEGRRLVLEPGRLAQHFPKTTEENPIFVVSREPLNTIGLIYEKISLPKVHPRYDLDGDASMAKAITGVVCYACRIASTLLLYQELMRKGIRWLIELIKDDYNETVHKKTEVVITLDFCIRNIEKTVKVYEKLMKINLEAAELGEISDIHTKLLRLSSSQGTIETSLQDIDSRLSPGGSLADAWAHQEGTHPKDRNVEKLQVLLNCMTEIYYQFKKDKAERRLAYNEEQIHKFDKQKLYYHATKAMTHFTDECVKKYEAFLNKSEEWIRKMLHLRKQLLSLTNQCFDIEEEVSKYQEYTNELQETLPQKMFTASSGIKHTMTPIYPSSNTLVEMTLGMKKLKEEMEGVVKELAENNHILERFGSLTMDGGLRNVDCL

[2] = target: T2, TGF-beta receptor type-1 (Homo sapiens) (UniProt P36897); details: at 1 µM
T2 sequence (whole entry): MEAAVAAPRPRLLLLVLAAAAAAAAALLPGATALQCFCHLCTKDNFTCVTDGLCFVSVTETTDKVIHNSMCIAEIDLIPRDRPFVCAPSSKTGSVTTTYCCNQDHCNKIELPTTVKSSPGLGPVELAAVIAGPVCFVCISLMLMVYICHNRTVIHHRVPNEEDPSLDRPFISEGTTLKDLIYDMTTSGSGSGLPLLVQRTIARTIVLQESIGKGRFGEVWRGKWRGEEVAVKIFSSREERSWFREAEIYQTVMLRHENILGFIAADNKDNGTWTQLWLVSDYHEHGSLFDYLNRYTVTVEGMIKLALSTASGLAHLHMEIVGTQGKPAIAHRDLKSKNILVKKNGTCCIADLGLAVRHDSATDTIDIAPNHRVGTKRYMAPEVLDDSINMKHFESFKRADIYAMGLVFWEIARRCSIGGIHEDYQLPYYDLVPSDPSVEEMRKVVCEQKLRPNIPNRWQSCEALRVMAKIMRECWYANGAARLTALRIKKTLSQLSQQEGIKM

[3] = target: T2, TGF-beta receptor type-1 (Homo sapiens); details: at 10 µM
[4] = target: T3, Inhibitor of nuclear factor kappa-B kinase subunit alpha (Homo sapiens) (UniProt O15111); details: at 1 µM
T3 sequence (whole entry): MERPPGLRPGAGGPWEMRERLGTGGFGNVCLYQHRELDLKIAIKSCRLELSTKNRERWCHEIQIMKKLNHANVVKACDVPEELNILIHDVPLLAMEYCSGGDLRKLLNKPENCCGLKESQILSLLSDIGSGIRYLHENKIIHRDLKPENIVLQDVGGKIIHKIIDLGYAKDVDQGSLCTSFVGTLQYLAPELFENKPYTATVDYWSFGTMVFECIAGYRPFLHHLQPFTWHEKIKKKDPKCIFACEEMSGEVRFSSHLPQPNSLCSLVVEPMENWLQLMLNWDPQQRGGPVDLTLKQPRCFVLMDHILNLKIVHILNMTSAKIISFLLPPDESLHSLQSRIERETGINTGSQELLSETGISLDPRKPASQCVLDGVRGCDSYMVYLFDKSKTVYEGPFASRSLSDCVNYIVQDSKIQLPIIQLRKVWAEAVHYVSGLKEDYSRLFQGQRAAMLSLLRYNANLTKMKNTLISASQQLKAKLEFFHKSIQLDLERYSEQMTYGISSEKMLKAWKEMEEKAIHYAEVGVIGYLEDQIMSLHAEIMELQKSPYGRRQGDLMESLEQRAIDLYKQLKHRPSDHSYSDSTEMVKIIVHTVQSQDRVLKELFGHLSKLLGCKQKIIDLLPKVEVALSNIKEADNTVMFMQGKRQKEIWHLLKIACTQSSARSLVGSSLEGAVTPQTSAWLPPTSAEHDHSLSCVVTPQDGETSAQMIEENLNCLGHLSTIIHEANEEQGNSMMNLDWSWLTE

[5] = target: T3, Inhibitor of nuclear factor kappa-B kinase subunit alpha (Homo sapiens); details: at 10 µM
[6] = target: T4, Inhibitor of nuclear factor kappa-B kinase subunit beta (Homo sapiens) (UniProt O14920); details: at 1 µM
T4 sequence (whole entry): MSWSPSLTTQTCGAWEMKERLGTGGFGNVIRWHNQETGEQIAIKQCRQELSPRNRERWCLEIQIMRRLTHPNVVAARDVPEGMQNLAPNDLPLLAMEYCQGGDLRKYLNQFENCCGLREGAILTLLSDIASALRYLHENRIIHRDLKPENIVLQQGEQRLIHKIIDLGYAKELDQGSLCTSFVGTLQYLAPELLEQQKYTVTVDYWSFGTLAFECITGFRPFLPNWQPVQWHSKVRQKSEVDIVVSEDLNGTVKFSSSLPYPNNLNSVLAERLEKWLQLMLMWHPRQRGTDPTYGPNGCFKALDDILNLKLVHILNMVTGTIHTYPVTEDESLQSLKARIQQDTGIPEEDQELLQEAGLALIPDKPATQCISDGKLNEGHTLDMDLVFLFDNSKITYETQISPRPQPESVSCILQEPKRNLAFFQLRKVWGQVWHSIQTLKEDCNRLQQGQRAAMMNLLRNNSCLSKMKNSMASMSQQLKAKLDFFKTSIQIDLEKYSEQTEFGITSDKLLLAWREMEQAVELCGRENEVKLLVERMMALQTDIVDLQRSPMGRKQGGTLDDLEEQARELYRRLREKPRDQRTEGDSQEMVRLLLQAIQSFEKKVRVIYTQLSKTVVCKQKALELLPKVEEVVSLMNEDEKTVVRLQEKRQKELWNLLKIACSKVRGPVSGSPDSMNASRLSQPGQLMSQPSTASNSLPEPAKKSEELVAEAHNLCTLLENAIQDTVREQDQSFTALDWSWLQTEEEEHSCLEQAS

[7] = target: T4, Inhibitor of nuclear factor kappa-B kinase subunit beta (Homo sapiens); details: at 10 µM
[8] = target: Interleukin-1 receptor-associated kinase 1 (Homo sapiens) (UniProt P51617); details: at 1 µM
Sequence of Interleukin-1 receptor-associated kinase 1 (Homo sapiens) (P51617 whole entry, looked up): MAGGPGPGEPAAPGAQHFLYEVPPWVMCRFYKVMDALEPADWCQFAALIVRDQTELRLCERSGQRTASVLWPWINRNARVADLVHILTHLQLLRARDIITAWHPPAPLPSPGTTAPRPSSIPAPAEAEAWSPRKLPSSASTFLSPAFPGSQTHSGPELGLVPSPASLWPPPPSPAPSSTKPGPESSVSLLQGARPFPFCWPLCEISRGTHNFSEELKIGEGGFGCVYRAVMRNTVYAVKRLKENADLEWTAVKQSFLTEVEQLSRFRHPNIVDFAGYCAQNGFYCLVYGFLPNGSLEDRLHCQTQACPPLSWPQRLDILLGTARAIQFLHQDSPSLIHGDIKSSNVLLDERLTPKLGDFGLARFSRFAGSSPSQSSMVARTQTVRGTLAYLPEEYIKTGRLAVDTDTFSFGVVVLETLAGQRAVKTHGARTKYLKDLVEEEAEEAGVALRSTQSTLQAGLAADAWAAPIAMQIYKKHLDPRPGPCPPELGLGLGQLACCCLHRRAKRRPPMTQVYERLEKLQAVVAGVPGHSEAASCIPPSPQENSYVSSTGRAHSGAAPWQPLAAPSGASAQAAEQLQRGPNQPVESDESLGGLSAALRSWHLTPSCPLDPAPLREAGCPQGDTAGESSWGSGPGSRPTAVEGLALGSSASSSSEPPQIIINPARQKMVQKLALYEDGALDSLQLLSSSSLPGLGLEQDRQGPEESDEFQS

[9] = target: Interleukin-1 receptor-associated kinase 1 (Homo sapiens) (UniProt P51617); details: at 10 µM
[10] = target: T5, Interleukin-1 receptor-associated kinase 4 (Homo sapiens) (UniProt Q9NWZ3); details: at 1 µM
T5 sequence (whole entry): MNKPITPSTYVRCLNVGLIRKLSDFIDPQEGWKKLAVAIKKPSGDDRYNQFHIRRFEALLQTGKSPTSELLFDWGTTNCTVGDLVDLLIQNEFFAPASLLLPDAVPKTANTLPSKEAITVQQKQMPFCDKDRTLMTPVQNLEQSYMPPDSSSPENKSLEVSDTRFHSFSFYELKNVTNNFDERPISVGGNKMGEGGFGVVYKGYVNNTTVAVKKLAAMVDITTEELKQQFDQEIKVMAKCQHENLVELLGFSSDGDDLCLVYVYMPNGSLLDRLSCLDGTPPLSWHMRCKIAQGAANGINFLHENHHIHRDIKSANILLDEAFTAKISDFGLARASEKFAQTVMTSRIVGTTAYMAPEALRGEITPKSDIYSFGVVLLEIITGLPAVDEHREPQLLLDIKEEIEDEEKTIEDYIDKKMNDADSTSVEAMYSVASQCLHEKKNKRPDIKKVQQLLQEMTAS

[11] = target: T5, Interleukin-1 receptor-associated kinase 4 (Homo sapiens); details: at 10 µM
[12] = target: Insulin receptor-related protein (Homo sapiens) (UniProt P14616); details: at 1 µM
Sequence of Insulin receptor-related protein (Homo sapiens) (P14616 27-742 limits assumed): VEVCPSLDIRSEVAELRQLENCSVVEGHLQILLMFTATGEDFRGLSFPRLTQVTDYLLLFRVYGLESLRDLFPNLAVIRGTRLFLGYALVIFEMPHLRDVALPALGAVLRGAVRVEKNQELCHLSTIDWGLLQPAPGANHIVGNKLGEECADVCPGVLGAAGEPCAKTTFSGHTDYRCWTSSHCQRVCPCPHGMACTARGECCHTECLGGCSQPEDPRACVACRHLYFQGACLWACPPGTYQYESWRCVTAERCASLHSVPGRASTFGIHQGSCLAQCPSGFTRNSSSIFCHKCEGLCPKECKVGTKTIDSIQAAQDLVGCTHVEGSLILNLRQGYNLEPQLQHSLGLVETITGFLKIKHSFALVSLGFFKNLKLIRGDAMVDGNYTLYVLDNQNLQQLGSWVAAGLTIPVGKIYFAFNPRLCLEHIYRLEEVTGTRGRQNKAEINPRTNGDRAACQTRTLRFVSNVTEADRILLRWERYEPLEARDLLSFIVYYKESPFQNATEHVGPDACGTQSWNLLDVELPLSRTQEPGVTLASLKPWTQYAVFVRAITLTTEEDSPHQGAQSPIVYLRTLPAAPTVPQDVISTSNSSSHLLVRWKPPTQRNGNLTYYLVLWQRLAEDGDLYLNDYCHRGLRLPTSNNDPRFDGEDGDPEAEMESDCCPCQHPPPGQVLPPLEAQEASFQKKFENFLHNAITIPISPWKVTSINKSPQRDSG
Sequence of Insulin receptor-related protein (Homo sapiens) (P14616 747-1297 limits assumed): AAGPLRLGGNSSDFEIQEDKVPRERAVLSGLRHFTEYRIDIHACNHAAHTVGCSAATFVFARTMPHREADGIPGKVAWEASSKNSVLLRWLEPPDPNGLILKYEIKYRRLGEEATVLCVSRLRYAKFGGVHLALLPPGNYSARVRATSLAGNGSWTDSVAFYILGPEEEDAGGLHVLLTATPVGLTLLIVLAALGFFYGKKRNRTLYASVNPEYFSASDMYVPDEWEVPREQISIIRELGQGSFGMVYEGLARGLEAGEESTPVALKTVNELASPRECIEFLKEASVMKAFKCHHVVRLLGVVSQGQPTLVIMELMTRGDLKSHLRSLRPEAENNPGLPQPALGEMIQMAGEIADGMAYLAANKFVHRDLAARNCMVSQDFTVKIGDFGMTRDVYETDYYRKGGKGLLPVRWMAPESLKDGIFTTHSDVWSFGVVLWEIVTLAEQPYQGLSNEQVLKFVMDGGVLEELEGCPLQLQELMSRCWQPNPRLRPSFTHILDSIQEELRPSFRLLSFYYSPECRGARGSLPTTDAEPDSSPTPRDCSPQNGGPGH

[13] = target: Insulin-like growth factor 1 receptor (Homo sapiens) (UniProt P08069); details: at 1 µM
Sequence of Insulin-like growth factor 1 receptor (Homo sapiens) (P08069 31-736 limits assumed): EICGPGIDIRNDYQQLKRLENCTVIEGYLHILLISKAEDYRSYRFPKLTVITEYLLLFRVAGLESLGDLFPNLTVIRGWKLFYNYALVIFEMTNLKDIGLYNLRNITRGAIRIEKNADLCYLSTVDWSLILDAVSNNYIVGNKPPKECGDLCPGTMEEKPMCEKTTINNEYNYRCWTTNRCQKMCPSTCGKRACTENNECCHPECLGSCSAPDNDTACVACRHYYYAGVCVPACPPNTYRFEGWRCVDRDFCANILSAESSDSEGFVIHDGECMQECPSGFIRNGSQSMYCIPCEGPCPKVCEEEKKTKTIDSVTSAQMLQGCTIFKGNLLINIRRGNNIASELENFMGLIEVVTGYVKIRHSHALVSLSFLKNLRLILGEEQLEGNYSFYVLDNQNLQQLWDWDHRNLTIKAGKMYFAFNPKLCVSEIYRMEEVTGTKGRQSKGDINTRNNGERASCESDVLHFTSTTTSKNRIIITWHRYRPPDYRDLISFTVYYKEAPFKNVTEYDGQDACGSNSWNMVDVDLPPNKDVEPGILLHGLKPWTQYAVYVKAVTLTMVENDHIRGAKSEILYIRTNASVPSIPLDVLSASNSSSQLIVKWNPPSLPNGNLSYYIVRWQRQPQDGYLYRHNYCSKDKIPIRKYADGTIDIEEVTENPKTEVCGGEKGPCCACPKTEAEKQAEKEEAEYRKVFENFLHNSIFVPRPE
Sequence of Insulin-like growth factor 1 receptor (Homo sapiens) (P08069 741-1367 limits assumed): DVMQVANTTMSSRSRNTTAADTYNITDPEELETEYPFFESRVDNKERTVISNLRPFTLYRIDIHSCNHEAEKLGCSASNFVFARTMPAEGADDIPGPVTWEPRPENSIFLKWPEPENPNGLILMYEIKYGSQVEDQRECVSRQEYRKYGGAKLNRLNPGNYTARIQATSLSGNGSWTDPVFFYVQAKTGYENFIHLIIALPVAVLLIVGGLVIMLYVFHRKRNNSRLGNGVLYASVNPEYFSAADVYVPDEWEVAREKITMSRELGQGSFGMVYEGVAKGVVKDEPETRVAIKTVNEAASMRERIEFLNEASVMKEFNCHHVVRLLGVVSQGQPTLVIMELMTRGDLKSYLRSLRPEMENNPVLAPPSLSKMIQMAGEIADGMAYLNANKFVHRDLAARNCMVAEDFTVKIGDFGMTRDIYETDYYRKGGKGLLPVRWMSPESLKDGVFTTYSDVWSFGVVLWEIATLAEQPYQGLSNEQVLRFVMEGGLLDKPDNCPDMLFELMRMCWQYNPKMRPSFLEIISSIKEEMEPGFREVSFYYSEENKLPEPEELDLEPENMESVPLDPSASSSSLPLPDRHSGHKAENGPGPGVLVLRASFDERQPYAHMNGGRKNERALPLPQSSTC

[14] = target: Insulin-like growth factor 1 receptor (Homo sapiens) (UniProt P08069); details: at 10 µM
[15] = target: Insulin receptor (Homo sapiens) (UniProt P06213); details: at 1 µM
Sequence of Insulin receptor (Homo sapiens) (P06213 28-758 limits assumed): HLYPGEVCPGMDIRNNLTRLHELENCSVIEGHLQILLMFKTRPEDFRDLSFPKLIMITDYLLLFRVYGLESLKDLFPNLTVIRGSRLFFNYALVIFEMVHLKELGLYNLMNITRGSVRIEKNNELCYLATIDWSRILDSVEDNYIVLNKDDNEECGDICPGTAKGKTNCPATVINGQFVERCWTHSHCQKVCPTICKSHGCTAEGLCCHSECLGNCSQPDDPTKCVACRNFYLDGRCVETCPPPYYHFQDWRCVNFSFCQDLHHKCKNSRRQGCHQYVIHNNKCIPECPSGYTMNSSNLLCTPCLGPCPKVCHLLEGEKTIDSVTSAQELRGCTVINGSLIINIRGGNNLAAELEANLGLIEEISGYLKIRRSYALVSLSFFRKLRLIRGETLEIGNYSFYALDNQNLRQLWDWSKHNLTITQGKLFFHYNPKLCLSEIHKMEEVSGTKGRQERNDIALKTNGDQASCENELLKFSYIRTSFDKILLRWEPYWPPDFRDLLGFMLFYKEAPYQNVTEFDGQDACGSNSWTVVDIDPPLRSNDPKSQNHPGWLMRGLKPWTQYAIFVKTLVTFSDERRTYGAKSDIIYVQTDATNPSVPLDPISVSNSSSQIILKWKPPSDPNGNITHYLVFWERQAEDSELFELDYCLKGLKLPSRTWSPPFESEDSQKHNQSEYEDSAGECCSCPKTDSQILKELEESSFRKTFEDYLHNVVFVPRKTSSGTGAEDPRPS
Sequence of Insulin receptor (Homo sapiens) (P06213 763-1382 limits assumed): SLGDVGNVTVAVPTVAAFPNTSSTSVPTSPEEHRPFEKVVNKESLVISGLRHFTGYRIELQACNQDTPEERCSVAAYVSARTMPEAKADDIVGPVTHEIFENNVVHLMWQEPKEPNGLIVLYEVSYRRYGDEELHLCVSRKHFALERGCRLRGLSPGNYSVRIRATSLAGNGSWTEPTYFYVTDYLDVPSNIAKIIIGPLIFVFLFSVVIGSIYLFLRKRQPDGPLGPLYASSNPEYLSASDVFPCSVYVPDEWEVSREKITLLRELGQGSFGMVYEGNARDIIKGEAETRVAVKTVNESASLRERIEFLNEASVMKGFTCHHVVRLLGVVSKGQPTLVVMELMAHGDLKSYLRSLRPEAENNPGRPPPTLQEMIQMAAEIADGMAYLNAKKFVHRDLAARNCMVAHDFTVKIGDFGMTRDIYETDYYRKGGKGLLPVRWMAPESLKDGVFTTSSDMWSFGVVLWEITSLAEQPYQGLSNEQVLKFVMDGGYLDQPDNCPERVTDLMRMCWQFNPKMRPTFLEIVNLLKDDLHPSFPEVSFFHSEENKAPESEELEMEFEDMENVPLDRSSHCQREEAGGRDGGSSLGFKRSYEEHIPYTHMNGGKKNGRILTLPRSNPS

[16] = target: Insulin receptor (Homo sapiens) (UniProt P06213); details: at 10 µM
[17] = target: Insulin receptor (Homo sapiens) (UniProt P06213); details: at 1 µM; remark: listed apart in the source
[18] = target: Insulin receptor (Homo sapiens) (UniProt P06213); details: at 10 µM; remark: listed apart in the source
[19] = target: Insulin receptor-related protein (Homo sapiens) (UniProt P14616); details: at 10 µM
[20] = target: T6, Tyrosine-protein kinase ITK/TSK (Homo sapiens) (UniProt Q08881); details: at 1 µM
T6 sequence (whole entry): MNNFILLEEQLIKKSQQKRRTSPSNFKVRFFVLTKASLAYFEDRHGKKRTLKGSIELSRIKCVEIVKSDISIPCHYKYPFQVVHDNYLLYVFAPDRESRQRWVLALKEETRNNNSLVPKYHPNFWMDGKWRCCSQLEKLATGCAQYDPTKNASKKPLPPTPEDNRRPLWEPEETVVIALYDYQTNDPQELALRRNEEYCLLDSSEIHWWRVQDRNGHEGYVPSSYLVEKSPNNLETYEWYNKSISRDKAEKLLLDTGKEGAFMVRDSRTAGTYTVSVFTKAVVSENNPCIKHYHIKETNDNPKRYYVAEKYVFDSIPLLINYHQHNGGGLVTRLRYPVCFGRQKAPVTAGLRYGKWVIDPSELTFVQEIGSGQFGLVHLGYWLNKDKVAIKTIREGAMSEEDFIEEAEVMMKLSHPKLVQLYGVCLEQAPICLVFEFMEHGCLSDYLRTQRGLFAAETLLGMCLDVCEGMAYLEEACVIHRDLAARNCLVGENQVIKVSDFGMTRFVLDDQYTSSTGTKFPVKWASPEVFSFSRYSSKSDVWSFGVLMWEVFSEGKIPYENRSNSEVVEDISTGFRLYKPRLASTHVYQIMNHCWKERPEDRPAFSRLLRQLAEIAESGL

| Compound | residual activity [1] [%] | residual activity [2] [%] | residual activity [3] [%] | residual activity [4] [%] | residual activity [5] [%] | residual activity [6] [%] | residual activity [7] [%] | residual activity [8] [%] | residual activity [9] [%] | residual activity [10] [%] | residual activity [11] [%] | residual activity [12] [%] | residual activity [13] [%] | residual activity [14] [%] | residual activity [15] [%] | residual activity [16] [%] | residual activity [17] [%] | residual activity [18] [%] | residual activity [19] [%] | residual activity [20] [%] |
| --- | --- | --- | --- | --- | --- | --- | --- | --- | --- | --- | --- | --- | --- | --- | --- | --- | --- | --- | --- | --- |
| COc1cc2c(cc1OC)-c1n[nH]c(Nc3cccc(F)c3)c1C2 | 43 | 78 | 66 | 109 | 112 | 101 | 110 | 73 | 68 | 76 | 34 | 99 | – | – | – | – | – | – | – | – |
| COc1ccc2c(c1)c(C1=C(c3c[nH]c4ccccc34)C(=O)NC1=O)cn2CCCN(C)C | 24 | 69 | 49 | 80 | 64 | – | – | 81 | 75 | – | – | 122 | 101 | 82 | 100 | 73 | 97 | 71 | 67 | 101 |
| O=C1C(Cl)=C(N2C(=O)CCC2=O)C(=O)c2ccccc21 | 60 | 100 | 90 | – | – | 116 | 92 | 85 | – | 75 | 83 | – | 90 | 101 | 100 | 87 | 89 | 93 | – | – |
